This note sets out measurements from ChEMBL document CHEMBL3988442, “University of Dundee, Small-Polar-MMV Screening Library” (2021).

In all, about 48,000 compounds went through this assay and about 13,000 (27%) showed an effect of 50% or more. This is one part of the list.

The test has as its system Wolbachia pipientis. The experiment in a line: Anti-Wolbachia Cell-Based Screen. The conditions noted are these: 5 µM. Format: functional. On the set-up: scale not given: in the data most compounds retested in dose-response had high values.
With `Cc1cc(C2CCCN2c2ncc(C(N)=O)cc2Cl)no1` (stereo unspecified), the “Percent Effect” value is on record as -5.991%. The result for `COc1cccc2c1OCC(C(=O)N1CCC(NS(C)(=O)=O)CC1)C2` (stereo unspecified) reads 16.61%; that for `O=C1CCC[C@]2(CN(S(=O)(=O)N3CCOCC3)C[C@H]2c2cccnc2)N1`, 174.7%. For `CC(C)c1cc(CSCCC(=O)O)no1`, the “Percent Effect” value is 33.59%.

In the case of `CC1c2ncc(COc3cccnc3)n2CCN1C(=O)Cc1ccco1.O=C(O)C(F)(F)F` (stereo unspecified), the “Percent Effect” value was 6.97%. Next, `COC(=O)[C@H]1CN(C(=O)NC(C)C)CCN1C(=O)C1CCCCC1`: -4.407%; `Cc1ncc(CNCC(=O)NC2CCCCC2)n1-c1ccccc1`: -6.194%. The result for `CS(=O)(=O)N1CC[C@H]2OCC[C@@]2(C(=O)NCCc2ccccn2)C1.O=C(O)C(F)(F)F` reads 88.95%; that for `Nc1ncncc1-c1noc([C@@H]2CCCN2CCCc2ccccc2)n1`, 5.428%; that for `CC(=O)c1ccccc1C(=O)NCC1(CO)CC1`, -16.93%. The result for `CC(C)n1nc(CNc2ncccn2)c2c1CN(C)CC2.O=C(O)C(F)(F)F.O=C(O)C(F)(F)F.O=C(O)C(F)(F)F` reads -10.41%; that for `CN(C)c1nc2c(c(=O)[nH]1)CCN(C(=O)C1CCCO1)C2` (stereo unspecified), 4.175%.

Take `O=C(c1ccnc(N2CCOC(C(F)(F)F)C2)c1)N1CCCC1` (stereo unspecified): the “Percent Effect” value was found to be 104.2%. Regarding `CCOC(=O)N1CCN(CC(=O)Nc2nnc(C)s2)CC1`, the “Percent Effect” value is -13.53%.

Consider `O=C(c1ccco1)N1CC(S(=O)(=O)c2ccc(Cl)cc2)C1`, for which the “Percent Effect” value is 72.73%. `CCc1nnsc1C(=O)N1CCCC(COc2ccc(F)cc2)C1` (stereo unspecified): the “Percent Effect” value was -1.511%. Take `CCCN1CCC(C(=O)NCCN(CC)c2ccccc2C)CC1`: the “Percent Effect” value is 6.668%. Next, `CN(Cc1cccs1)C(=O)CS(=O)(=O)Cc1ccc(Cl)c(Cl)c1`: 0.1099%. Next, `CCOc1ccccc1C(N)CC(C)C` (stereo unspecified): -6.989%.

For `CCc1nc(NS(=O)(=O)c2ccc(F)cc2Cl)no1`, the “Percent Effect” value is reported as 2.388%. Next, `O=C(CSc1ccc2c(c1)OCCO2)NS(=O)(=O)c1ccccc1Br`: -0.599%. Take `NC(=O)c1c[nH]nc1NC(=O)c1cccc(Cl)c1`: the “Percent Effect” value is listed as 101.4%. The result for `Cc1nccn1C1CCCN(C(=O)C2=NN(C)C(=O)CC2)C1` (stereo unspecified) reads -2.156%; that for `CCS(=O)(=O)N1CCc2ccc(NC(=O)NCCc3ccccc3)cc21`, 122.4%. The result for `O=C(O)C(F)(F)F.O=C(c1ccoc1)N1CCCC2(CCC(=O)N2Cc2ccncc2)C1` (stereo unspecified) reads -1.829%; that for `Cc1cc(NC(=O)NCC(c2ccsc2)N(C)C)n(C)n1` (stereo unspecified), -2.678%; that for `O=C(NCC1CC1)C1CN(c2ncccn2)Cc2ccnn2C1.O=C(O)C(F)(F)F.O=C(O)C(F)(F)F` (stereo unspecified), 106%. Next, `CCc1ccc(CCC(=O)NCc2nnc[nH]2)cc1`: 9.868%; `O=C(Cc1cc(F)cc(Cl)c1)N[C@@H]1CCNC[C@H]1O`: -5.906%; `C[C@@H]1C(=O)NC[C@H]2CN(Cc3ccc4c(c3)OCO4)C[C@H]21.O=C(O)C(F)(F)F`: 109.9%.

In the case of `COCCN1CCC(CNC(=O)C2(C#N)CCCC2)CC1`, the “Percent Effect” value is -6.048%. Regarding `CCOC1COC2(CCN(Cc3cccnc3OC)CC2)C1.O=C(O)C(F)(F)F.O=C(O)C(F)(F)F` (stereo unspecified), the “Percent Effect” value is 97.13%. `CO[C@@H]1CN(c2ccccc2)S(=O)(=O)[C@@]12CCN(S(C)(=O)=O)C2`: the “Percent Effect” value worked out at 80.67%.

`Cc1ccn(-c2ccccc2NCc2cscn2)n1`: the “Percent Effect” value stood at -9.752%.

As to `CCCN1CCN(C(=O)c2cccnc2-n2cncn2)CC1`, the “Percent Effect” value was 5.341%.

For the compound `CC(=O)N1CCN(CCCSCc2ccccc2)CC1`, the “Percent Effect” value is -1.866%. The result for `CC(C(=O)N1CCCN(c2ncccc2C#N)CC1)n1cccn1` (stereo unspecified) reads 0.5745%; that for `CC(C)C(Sc1nnnn1C1CC1)C(=O)NCc1ccccc1` (stereo unspecified), 90.27%. The result for `CCSCCn1c(=O)n(Cc2ccc(F)cc2)c2ncc(C(=O)O)cc21` reads -21.36%. With `Cc1nn(C)c(N(C)C)c1CNCc1ccc(C(=O)N(C)C)cc1`, the “Percent Effect” value is 123.8%.

Consider `CCCN(CCO)C(=O)C1CCC(=O)N(CCc2ccc(Cl)cc2)C1` (stereo unspecified), for which the “Percent Effect” value was found to be -1.106%. For the compound `O=C(NCC1(O)COCCN(Cc2ccc(O)cc2)C1)c1cnccn1` (stereo unspecified), the “Percent Effect” value is reported as 136.8%. For `CC(C)N(C)CCNC(=O)NCc1ccccc1-n1cccn1`, the “Percent Effect” value was -1.809%.

For the compound `Cc1cnc(CN(C)C2CCN(CCc3ccccn3)CC2)cn1`, the “Percent Effect” value was 10.61%. Next, `O=C(O)C(F)(F)F.O=C(c1cnccn1)N1CCC(F)(F)C2(CCN(c3ccccn3)C2)C1` (stereo unspecified): -12.88%; `Cc1nn(C)c(C)c1CN(C)C1CCN(c2ncnc3[nH]cnc23)CC1`: 0.8279%; `Cn1cc(C2CC(=O)NC23CCN(CC2CC2)CC3)cn1.O=C(O)C(F)(F)F` (stereo unspecified): -10.6%. The result for `N#Cc1ccc(NCc2cc3n(n2)CCCN(C(=O)C2CCC2)C3)nc1` reads 102.7%.

With `Cc1cccnc1CNCC1(O)CCCN(Cc2ccc(F)cc2)C1=O` (stereo unspecified), the “Percent Effect” value is 9.379%. As to `CCNC(=O)[C@@H]1C[C@H](NC(=O)c2cncnc2C)CN1CCCSC`, the “Percent Effect” value was -8.18%. The result for `CCOc1ccccc1C(CC(=O)N(C)C)NC(C)=O` (stereo unspecified) reads -2.972%. The result for `Cl.NC(c1ccc(Cl)cc1)c1cccs1` (stereo unspecified) reads -4.089%. The result for `Cc1ccc2cc(CNCCCN3CCOCC3)c(=O)[nH]c2c1C` reads 110.9%; that for `CCOCC1c2c(cnn2CC2CC2)CCN1Cc1nccs1.O=C(O)C(F)(F)F.O=C(O)C(F)(F)F` (stereo unspecified), 115.2%. For `O=C1NCCN1C1CCN(c2ccnc(-c3ccccc3)n2)CC1`, the “Percent Effect” value was 10.01%. The result for `O=C(NC[C@H]1OC[C@@H](NCc2ccccn2)[C@@H]1O)c1ccc(F)cc1` reads 4.298%; that for `CC(C)CN(CC(C)C)Cn1ncc2cn(-c3ccccc3)nc2c1=O`, 8.982%.

Regarding `CCOCCOC(C)C(=O)Nc1ccc2ccn(CCN(C)C)c2c1` (stereo unspecified), the “Percent Effect” value was 3.941%. Consider `Cc1nc(CN2C[C@@H]3CCCO[C@@H]3[C@H](N(C)C(C)C)C2)cs1.O=C(O)C(F)(F)F.O=C(O)C(F)(F)F`, for which the “Percent Effect” value was -4.847%. Regarding `CCNc1ncc(C(=O)NCCc2csc(-c3ncccn3)n2)cn1`, the “Percent Effect” value is -22.07%. For the compound `CC(C)[C@@H]1CN(Cc2ccccc2C#N)C[C@H]1NC(=O)N(C)C`, the “Percent Effect” value is recorded as 4.058%. With `CC(C)(C)OC(=O)N[C@H]1CCN(c2cncc(Br)c2)C1`, the “Percent Effect” value is listed as 4.915%. The result for `O=C(CO[C@@H]1CC[C@H]2[C@H]1OCCN2Cc1ccccn1)N1CCCC1.O=C(O)C(F)(F)F.O=C(O)C(F)(F)F` reads -4.207%; that for `Cc1nc(O)cc(CCNc2nccc(CCC(F)(F)F)n2)n1`, 19.69%.

In the case of `CC(C)N1CCC(Cc2cncc(-c3ccccc3C(=O)O)n2)C1` (stereo unspecified), the “Percent Effect” value is 128.5%. Consider `COc1ccc(C)c2c1N(C(=O)c1cnc3onc(C)c3c1)CCC2`, for which the “Percent Effect” value was 2.409%. For the compound `Cc1cnn(CC2CN(Cc3cccc(OC(C)C)c3)CCO2)c1` (stereo unspecified), the “Percent Effect” value amounted to 92.31%.

In the case of `Cc1nc2ccccc2nc1CN1CCOC(Cn2cccn2)C1` (stereo unspecified), the “Percent Effect” value turned out to be 77.13%. The result for `CN1CCn2c(-c3cccc(F)c3)cnc2C12CCN(CC1CC1)CC2.O=C(O)C(F)(F)F.O=C(O)C(F)(F)F.O=C(O)C(F)(F)F` reads -9.47%; that for `O=C(CCc1nc(Cl)n[nH]1)NC1CCCN(CC2CCCCC2)C1` (stereo unspecified), -7.697%; that for `COCCN1CC2(CCN(Cc3ccco3)CC2)c2ccccc21`, -16.07%. The result for `NC(=O)C1CCN(Cc2cccc(NC(=O)c3ccsc3)c2)CC1` reads -7.959%; that for `CC(C)c1nn(C)c(N2CCOCC2)c1CN[C@H](C)CO`, -7.825%. Next, `O=C(NC1CCc2nccn2C1)c1ccc(OCC2CC2)nc1` (stereo unspecified): -10.39%; `CCC(Nc1nc(C)nc2onc(C)c12)c1cccs1` (stereo unspecified): 84.62%; `CNC(=O)Cn1nc(C(C)C)c2cnn(C(C)(C)C)c2c1=O`: -6.377%.

Take `CCOC(C)c1nc(CN2CCNCC2)cs1` (stereo unspecified): the “Percent Effect” value is reported as 1.236%. The result for `Cc1ccc(-c2nc(CN3CCOC(Cn4cncn4)C3)cs2)o1` (stereo unspecified) reads 11.16%; that for `Cc1noc([C@@H]2C[C@H](NC(=O)Nc3cccc(F)c3)CN2C)n1`, -4.092%; that for `COCCn1cc2c(n1)C(CNCc1nccs1)OCC2.O=C(O)C(F)(F)F.O=C(O)C(F)(F)F` (stereo unspecified), 108.5%.

Regarding `CCn1nnnc1-c1cccc(NC(=O)COC2CCCC2)c1`, the “Percent Effect” value is 5.943%. For the compound `Cc1cccc(CN(Cc2ccc(C)o2)C2CC(C)(C)NC(C)(C)C2)n1.O=C(O)CC(O)(CC(=O)O)C(=O)O`, the “Percent Effect” value is -13.89%. Take `COC(=O)[C@@H]1Cc2ncn(C)c2CN1S(=O)(=O)c1cccs1`: the “Percent Effect” value is listed as -9.442%.

Take `CS(=O)(=O)N1CC2(CCN(C3COC3)C2)Cc2ccccc21` (stereo unspecified): the “Percent Effect” value is reported as 109.7%. Turning to `c1ccc2cc(OCCN3CCn4c(nnc4C4CC4)C3)ccc2c1`, the “Percent Effect” value is 2.138%. Take `CC(C)c1nccn1CCn1cnc2ccsc2c1=O`: the “Percent Effect” value is 2.985%. For the compound `O=C(O)C(F)(F)F.O=C(c1cnccn1)N1CCCC2(COCCN(CC3CC3)C2)C1` (stereo unspecified), the “Percent Effect” value is listed as -6.241%. For the compound `Cc1nc[nH]c1CN1CCn2nc(CN3Cc4ccccc4C3)cc2C1`, the “Percent Effect” value is on record as 5.533%. For the compound `Cc1cc(-c2cnn(CCNC(=O)C3CC3)c2C2CC2)on1`, the “Percent Effect” value is listed as 8.757%. For the compound `CSC(C)(C)CNC(=O)NCC[S+]([O-])c1ccccc1` (stereo unspecified), the “Percent Effect” value is 5.192%.

As for `COC(=O)Cn1nc(-c2ccccc2F)ccc1=O`, the “Percent Effect” value is on record as 121.8%.

`Cc1cc(N(C)CCN(C)C)n2nc(C)cc2n1`: the “Percent Effect” value is -8.762%. For `Fc1ccc(N2CCOC3(COCCN(c4ncccn4)C3)C2)cc1.O=C(O)C(F)(F)F` (stereo unspecified), the “Percent Effect” value is on record as 20.84%. The result for `CCc1nc(CCNc2ncccc2S(N)(=O)=O)sc1C` reads -14.32%; that for `COc1ccccc1CN1CC(OC)CN(C(=O)CC(C)C)CC1=O` (stereo unspecified), 106.9%; that for `COCCN1CCO[C@@H]2CN(Cc3sccc3C)C[C@@H]2C1.O=C(O)C(F)(F)F.O=C(O)C(F)(F)F`, -3.44%. As to `CN1CCCC(c2cccc(CCC(N)=O)n2)C1` (stereo unspecified), the “Percent Effect” value came to 113.5%. On to `O=C1NCCN(Cc2cccnc2)C1CC(=O)N1CCc2n[nH]cc2C1` (stereo unspecified), for which the “Percent Effect” value is -19.58%. Next, `Cc1ncsc1C(=O)NCCOc1ncc(Cl)cc1Cl`: 21.09%. `CN(C)[C@@H]1CCN(C(=O)C2CCOCC2)[C@H]1Cc1ccncc1.O=C(O)C(F)(F)F.O=C(O)C(F)(F)F`: the “Percent Effect” value is -5.936%.

`Cc1n[nH]c(C)c1CCCN(C)Cc1c[nH]nc1-c1ccc(F)cc1`: the “Percent Effect” value was -0.8434%. Next, `CSc1ccccc1CN1CCn2nc(CNC(C)=O)cc2C1`: -10.31%. The result for `CCOc1ccc(-c2ccc3c(c2)OCO3)cc1C(N)=O` reads -6.962%; that for `COc1cccc2cc(CNCc3ccnc(N(C)C)c3)oc12`, 97.53%. Next, `CC1CCN(CC(O)Cn2cnc3ccsc3c2=O)CC1` (stereo unspecified): -6.513%; `COc1c(C)cnc(CN2CCC(N(C)C(=O)C3CC3)CC2)c1C`: 110.7%.
